# Data taken from the supplement of paper PMC8007513.
# Where a name gives a salt, the structure may show the parent alone. ± gives the standard error. Hit rate of the full screen: of about 1,300 compounds, about 75 (6%) showed an effect of 50% or more. The sample holds strong results, similar compounds and a random draw of the others, so the mix is not that of the screen.
# System: Trichoderma virens ATCC 9645
# Test: growth yield (OD600) relative to untreated control; higher = less growth inhibition
# Settings: compound concentration: 100 uM
# How it was run: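 Trichoderma virens ATCC 9645 spores, from potato dextrose agar plates grown for 7 days, were brought to 15,000 spores ml^−1 in potato dextrose broth and dispensed as 100 μl aliquots into 96-well plates. Each aliquot received library compounds at 100 μM final, with or without a biocide at 200 ng ml^−1, before growth at 30 °C and OD600 readings on a BioTek EL800 at 40 h and 72 h. Growth is expressed relative to the control containing neither agent and represents means of duplicate screens.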
SMILES,growth yield (40 h) [%],growth yield (72 h) [%]
CCCCCOC(=O)Nc1nc(=O)n([C@@H]2O[C@H](C)[C@@H](O)[C@H]2O)cc1F [Capecitabine],105.2 ± 0.64,103.2 ± 0.84
N=C(N)c1ccc(OCCCCCOc2ccc(C(=N)N)cc2)cc1 [Pentamidine isethionate],1.91 ± 0.95,1.78 ± 0.52
NCc1ccc(S(N)(=O)=O)cc1 [Mafenide hydrochloride],107 ± 2.5,111 ± 4.2
CC(=O)N[C@@H](CC(C)C)C(=O)O [N-Acetyl-L-leucine],103 ± 3,103 ± 2.7
CCCCN(CCCC)CCCOC(=O)c1ccc(N)cc1 [Butacaine],95.5 ± 4.9,98.5 ± 4.1
Nc1ccc(/N=N/c2ccccc2)c(N)n1 [Phenazopyridine hydrochloride],21.1 ± 1.4,49.4 ± 6.2
OCCN1CCN(CC/C=C2/c3ccccc3Sc3ccc(Cl)cc32)CC1 [Zuclopenthixol dihydrochloride],15.1 ± 1.8,60.4 ± 5.7
CCOC(=O)C1=C(C)NC(C)=C(C(=O)OC)C1c1cccc(Cl)c1Cl (configuration not stated) [Felodipine],92.8,94.2
O=C1c2cccc3c2[C@H](CCC3)CN1[C@@H]1CN2CCC1CC2 [Palonosetron hydrochloride],103 ± 6,99 ± 4.2
Cc1ncc([N+](=O)[O-])n1CC(O)CCl (configuration not stated) [Ornidazole],99.8 ± 2.9,103 ± 2.3
Cc1c(N(C)CS(=O)(=O)O)c(=O)n(-c2ccccc2)n1C [Dipyrone],91.7 ± 4.6,85.68 ± 0.73
CN1[C@@H]2CC[C@H]1C[C@@H](OC(c1ccccc1)c1ccccc1)C2 [Benztropine mesylate],105 ± 3.6,102 ± 1.7
CN(C)CCCN1c2ccccc2Sc2ccccc21 [Promazine hydrochloride],91.33 ± 0.16,95.6
Clc1ccc(C(Cn2ccnc2)OCc2c(Cl)cccc2Cl)c(Cl)c1 (configuration not stated) [Isoconazole],2.06 ± 1.4,1.68 ± 1.1
CN1CCN(CCCN2c3ccccc3Sc3ccc(Cl)cc32)CC1 [Prochlorperazine dimaleate],31 ± 8.7,108 ± 2.4
CC1=C(CC(=O)O)c2cc(F)ccc2/C1=C\c1ccc([S+](C)[O-])cc1 (stereo not drawn) [Sulindac],90.1 ± 1.1,86.31 ± 0.73
Cc1ccccc1OCC(O)CO (configuration not stated) [Mephenesin],98 ± 3.3,99.5 ± 3.5
CCOCCn1c(N2CCCN(C)CC2)nc2ccccc21 [Emedastine],98.96 ± 0.16,96.9 ± 2.7

SMILES,growth yield (40 h) [%],growth yield (72 h) [%]
CC(=O)[C@H]1CC[C@H]2[C@@H]3C=CC4=CC(=O)CC[C@@]4(C)[C@@H]3CC[C@]12C [Dydrogesterone],78.3 ± 1.1,79.9 ± 2.1
Clc1cc(Cl)c(OCC#CI)cc1Cl [Haloprogin],6.04 ± 1.6,5.14 ± 0.73
c1ccc(-c2ccc(C(c3ccccc3)n3ccnc3)cc2)cc1 (configuration not stated) [Bifonazole],2.86 ± 1.9,1.99 ± 0.94
CO[C@@]1(NC(=O)Cc2cccs2)C(=O)N2C(C(=O)O)=C(COC(N)=O)CS[C@@H]21 [Cefoxitin sodium salt],94.4 ± 3.5,94.8 ± 1.9
N[C@@H](C(=O)N[C@@H]1C(=O)N2C(C(=O)O)=C(Cl)CS[C@H]12)c1ccccc1 [Cefaclor hydrate],96.1 ± 4.6,96.9 ± 4.2
Nc1ncn(C2OC(CO)C(O)C2O)c(=O)n1 (stereo not drawn) [Azacytidine-5],89.4 ± 5.9,88.4 ± 4.3
CCC(C)(C)C(=O)O[C@H]1C[C@@H](C)C=C2C=C[C@H](C)[C@H](CC[C@@H]3C[C@@H](O)CC(=O)O3)[C@H]21 [Simvastatin],103 ± 1.3,96.2 ± 4.5
CC(=O)c1ccc2c(c1)N(CCCN(C)C)c1ccccc1S2 [Acetopromazine maleate salt],109 ± 5.9,111 ± 4.1
CC[N+](CC)(CC)CCC(O)(c1ccccc1)C1CCCCC1 (configuration not stated) [Tridihexethyl chloride],103 ± 6.3,101 ± 4.5
O=C1OCCN1/N=C/c1ccc([N+](=O)[O-])o1 [Furazolidone],84.3 ± 7.2,87.7 ± 5.9
CC(=O)c1ccc2c(c1)N(CCCN1CCC(CCO)CC1)c1ccccc1S2 [Piperacetazine],124 ± 8.6,119 ± 8.9
CC(=O)N[C@@H](CC(=O)N[C@@H](CCC(=O)O)C(=O)O)C(=O)O [Spaglumic acid],101 ± 3.5,99.5 ± 1.4
CN1CCC(=C2c3ccccc3Sc3ccccc32)CC1 [Pimethixene maleate],85.77 ± 0.64,95.2 ± 1.9
NC(N)=Nc1nc(CSCC/C(N)=N/S(N)(=O)=O)cs1 [Famotidine],103 ± 1.9,101 ± 1.3
Cc1cc(CC(=O)O)n(C)c1C(=O)c1ccc(Cl)cc1 [Zomepirac sodium salt],93.7 ± 5.7,88 ± 3.9
CCSc1ccc2c(c1)N(CCCN1CCN(C)CC1)c1ccccc1S2 [Thiethylperazine dimalate],3.02 ± 0.16,2.73 ± 0.42
CCCCOc1ccc(C(=O)CCN2CCCCC2)cc1 [Dyclonine hydrochloride],93.6 ± 3,98.7 ± 1.6
COc1cc2ncnc(Nc3ccc(F)c(Cl)c3)c2cc1OCCCN1CCOCC1 [Gefitinib],7.47 ± 0.16,6.29
